AHR activator – human AHR activation. P35869. AHR-responsive luciferase reporter cells, luminescence. activation, % at 5 µM. actives 2.5% (n = 320,000). AID 2796; in the data active means activation above about 47%
Target sequence (P35869 whole entry, looked up): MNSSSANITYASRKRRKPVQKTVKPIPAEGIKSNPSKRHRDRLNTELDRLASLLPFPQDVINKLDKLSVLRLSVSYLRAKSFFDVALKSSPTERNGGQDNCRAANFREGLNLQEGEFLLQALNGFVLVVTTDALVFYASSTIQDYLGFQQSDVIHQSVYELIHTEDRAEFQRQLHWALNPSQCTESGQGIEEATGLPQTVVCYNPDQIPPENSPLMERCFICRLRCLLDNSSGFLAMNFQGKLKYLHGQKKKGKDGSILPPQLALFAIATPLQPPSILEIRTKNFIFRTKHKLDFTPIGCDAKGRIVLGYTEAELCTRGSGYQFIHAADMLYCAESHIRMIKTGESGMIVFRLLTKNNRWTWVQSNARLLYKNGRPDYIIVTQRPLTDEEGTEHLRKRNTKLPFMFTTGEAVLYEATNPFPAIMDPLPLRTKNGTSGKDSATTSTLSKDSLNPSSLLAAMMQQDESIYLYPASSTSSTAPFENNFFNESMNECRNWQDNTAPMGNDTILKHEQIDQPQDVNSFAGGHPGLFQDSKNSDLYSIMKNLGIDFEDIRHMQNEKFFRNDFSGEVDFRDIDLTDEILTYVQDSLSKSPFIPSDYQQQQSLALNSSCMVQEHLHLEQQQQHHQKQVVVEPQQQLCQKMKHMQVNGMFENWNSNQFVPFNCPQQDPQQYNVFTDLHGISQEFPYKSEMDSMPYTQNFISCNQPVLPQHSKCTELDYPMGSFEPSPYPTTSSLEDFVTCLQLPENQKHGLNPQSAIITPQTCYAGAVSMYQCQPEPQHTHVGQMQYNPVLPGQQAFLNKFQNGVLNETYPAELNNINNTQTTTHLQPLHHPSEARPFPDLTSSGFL
DAX1 inh-1 – NR0B1 (DAX1) inhibition | HEK293 Gal4-DAX1 luciferase reporter, luminescence | inhibition, % at 6.75 µM | actives 0.99% (n = 340,000) | AID 504766;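 active means inhibition above the mean over all tested compounds plus 3 SD, cut at about 4.2% in these data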;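 further: inhibition shows as a rise in luminescence from relieved DAX1 repression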
ssDAF-12 act – activators of S. stercoralis DAF-12 nuclear receptor; HEK293 ssDAF-12/GRIP1 lit1-tk-luc reporter, luminescence; % of 3 µM dafachronic acid response; activation, % at 6.8 µM; actives 1% (n = 370,000); AID 652126;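 active means activation above the mean over all tested compounds plus 3 SD, cut at about 0.9% in these data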
hcDAF-12 act – activators of H. contortus DAF-12 nuclear receptor; AID 652067; HEK293 hcDAF-12 lit1-tk-luc reporter, luminescence; 0% DMSO, 100% Δ7-dafachronic acid; actives 1.4% (n = 370,000); activation, % at 6.8 µM;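 active means activation above the mean of all tested compounds plus 3 SD, cut at about 5.5% in these data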
DAX1 inh-2 – blocks DAX1 repression of SF-1 activated StAR promoter; actives 1.1% (n = 370,000); inhibition, % at 6.8 µM; AID 652010; HEK293T StAR-luciferase reporter, SF-1/DAX-1 repression relief;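 active means inhibition above the mean over all tested compounds plus 3 SD, cut at about 3.6% in these data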;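 further: higher inhibition means more luminescence from relief of DAX-1 repression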
hgDAF12 agonist – agonists of H. glycines DAF-12 nuclear receptor; HEK293 GAL4-hgDAF12 UAS-luciferase reporter, agonist luminescence; normalized to butyrate control; activation, % at 6.8 µM; actives 1.8% (n = 370,000); AID 687014;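 active means activation above a cutoff set at the mean of all screened compounds plus 3 SD, cut at about 10% in these data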
Each line names hits and unclear results; the compound was inactive in the other large screens. The list is not random: actives were taken first. Their share in the collection is about 5.7%.

Cc1nc(NC(=O)CC(C)C)sc1-c1csc(Nc2ccc(Cl)cc2Cl)n1	AHR activator 61
O=C(CNS(=O)(=O)c1ccccc1)OCC(=O)c1c[nH]c2ccccc12	AHR activator 47
O=C(OCC(=O)c1c[nH]c2ccccc12)c1cncc(Br)c1	none
COC(=O)c1cc(OC)c(OC)cc1NCC(=O)Nc1ccc(C)cc1	none
CC(=O)OCC(=O)N1N=C(c2ccc3ccccc3c2)CC1c1ccccc1 (configuration not stated)	none
Cc1ccc2nc(N(CCN(C)C)C(=O)/C=C/c3cccs3)sc2c1	AHR activator 48
Cn1c(SCC(=O)NCc2ccc3c(c2)OCO3)ncc(C(=O)Nc2ccc(F)cc2)c1=O	AHR activator 48.6
COc1cc(O)c(C(C)=O)c(CC(=O)O)c1	ssDAF-12 act 0.9
Cc1cccc(C)c1OCCNC(=O)C(=O)NCc1ccco1	none
CC(=O)Nc1scc(C)c1-c1nc2ccccc2s1	none
Cc1nnc(SCC(=O)N2CCOCC2)s1	none
CC(C)N(C[C@@H]1CSCCS(=O)(=O)N1)C1CCCCC1	none (no result: AHR activator, DAX1 inh-1)
COc1ccccc1-n1cc([C@@H]2C[C@H]3CN(c4ccccc4)C(=O)[C@]34CCCN24)cn1	none (no result: DAX1 inh-1)
CCN1CCCC1CNS(=O)(=O)c1ccc(F)c(Cl)c1 (configuration not stated)	DAX1 inh-1 4.4
COc1ccc(OCCN(C)Cc2c(O)ccc3ccccc23)cc1	hcDAF-12 act 6.0
O=[N+]([O-])c1ccc(-c2nc(C(Cl)Cl)c3ccccc3n2)cc1	AHR activator 74.9
CCOC(=O)c1[nH]c(CO)c(C(=O)OCC)c1C	none
COCC(C)(C)COS(N)(=O)=O	none
Cc1cc(/C=C(/C#N)C(=O)Nc2ccccc2)c(C)n1-c1cccnc1	hgDAF12 agonist 10.8
FC(F)(F)Oc1ccc(Cn2ccc3ccc(-c4ccc5ccn(Cc6ccccc6)c5c4)cc32)cc1	none (no result: AHR activator, DAX1 inh-1)
COc1ccc(C2=CC(=O)C[C@H](c3ccc(F)cc3)C2)cc1OC	none
CCOC(=O)C1CCN(C(=O)C(C)Sc2ccc(Cl)cc2)CC1 (configuration not stated)	DAX1 inh-1 4.7
N#Cc1c(C(F)(F)F)cc(-c2ccco2)nc1SCc1ccccn1	AHR activator 60
Fc1cccc(NCc2cn3ccccc3n2)c1	hgDAF12 agonist 11.2
O=C(CSc1nnc2ccc(-c3cccnc3)nn12)Nc1ccccc1F	none
OCc1ccccc1OCCOc1ccc(Cl)c2cccnc12	none
CCOC(=O)N(C)C[C@H]1OCc2cn(nn2)CCCC(=O)N([C@@H](C)CO)C[C@@H]1C	none (no result: AHR activator, DAX1 inh-1)
O=C(O)c1ccccc1OCCN1CCCC1=O	none
Clc1ccc(-c2nc(NCCCN3CCOCC3)c3ccccc3n2)cc1	AHR activator 71 (no result: DAX1 inh-1)
Cc1ccc(OCCC(=O)OCC(=O)Nc2ccc(C)c(S(=O)(=O)N3CCOCC3)c2)cc1	DAX1 inh-2 3.7 (no result: AHR activator)
O=C(NCc1ccc2c(c1)OCO2)NC12CC3CC(CC(C3)C1)C2	none
COc1cccc(C(c2nnnn2CC2CCCO2)N2CCN(C(=O)c3ccco3)CC2)c1OC (configuration not stated)	none
Cc1ccc(C)c2c(N)c3c(nc12)CCCCC3 (tested in a mixture with another compound)	AHR activator 47.2
CCCc1cc(=O)[nH]c(SCC(=O)c2c(C)[nH]c3ccccc23)n1	AHR activator 59.6
COc1c(C)cc(C(O)c2ncc(-c3ccc(Cl)cc3)[nH]2)cc1C (configuration not stated)	none (no result: AHR activator, DAX1 inh-1)
COc1cccc(NC(=O)Nc2cccc(C)n2)c1	hgDAF12 agonist 12.4
O=C(c1ccccc1Cc1ccccc1)N1CCN(S(=O)(=O)c2ccccc2[N+](=O)[O-])CC1	none
CC1=C(C(=O)OCC(C)C)C(c2cc3c(cc2Br)OCO3)NC(=O)N1C (configuration not stated)	none
C[C@H](CO)N1C[C@H](C)[C@@H](CN(C)S(=O)(=O)c2cccs2)Oc2ccc(NC(=O)Cn3cnnn3)cc2C1=O	none
COc1ccccc1C=NNC(=O)c1ccccc1OCCOc1ccccc1	AHR activator 51
CCOC(=O)/C(C#N)=C\N(C)C	none
CC1CCc2c(C(=O)NCc3ccco3)csc2C1 (configuration not stated)	none
Nc1c2c(nc3c1CCCC3)CCCC2 (tested in a mixture with another compound)	none
Oc1nc(Nc2ccc(F)cc2)sc1/C=C1\C=Nc2ccccc21	AHR activator 122
S=c1nc(-c2ccccc2)[nH]n1-c1ccccc1	AHR activator 108.2
Clc1ccc(C2=NCCn3nc4ccccc4c32)cc1	AHR activator 79.2
O=C(Nc1nc2ccccc2n1CCN1CCCCC1)c1ccc(Cl)cc1	none (no result: DAX1 inh-1, ssDAF-12 act, hcDAF-12 act, DAX1 inh-2, hgDAF12 agonist)
O=c1[nH]c(S)c(/C=C2\C=Nc3ccccc32)s1	AHR activator 57.0, ssDAF-12 act 1.2 (no result: DAX1 inh-1)
Cc1ccnc(NC(=O)c2cnc(Cl)c(Cl)c2)c1	AHR activator 58.1
CC(C)(C)c1csc(NC(=O)c2ccc(Br)o2)n1	none
CC(C)(Oc1ccc(Cl)cc1)C(=O)OCC(=O)N1CCN(c2ccccc2)CC1	none
O=C(NNc1nc2cc3c(cc2s1)OCO3)c1cccc(F)c1	AHR activator 77
CCOc1ccc(C(=O)Nc2nnc(C(C)C)s2)cc1OCC	AHR activator 59
COC(=O)[C@]12C[C@H](CC(=O)NCCCCc3ccccc3)C(=O)N(Cc3cccc4ccccc34)C1=C[C@H](C(C)C)O[C@@H]2C1CC1	ssDAF-12 act 1.3 (no result: AHR activator, DAX1 inh-1)
O=c1c2oc3ccccc3c2[nH]c(=S)n1-c1ccccc1	AHR activator 66
CCC(=O)NNc1nc2c(C)cc(C)cc2s1	AHR activator 62.2
c1ccc(C2NCCc3ccccc32)cc1 (configuration not stated)	none
Cn1c(N2CCOCC2)c(/C=N/O)c2ccccc21	DAX1 inh-1 7.5
COc1cccc(CC(=O)N2CCN(C(=O)C(=O)c3ccc(OC)c(OC)c3)CC2)c1	none (no result: AHR activator, DAX1 inh-1)
CCCCc1cc(=O)oc2c(CN(C)C)c(O)c(Cl)cc12	ssDAF-12 act 1.3
O=C(Nc1ccc2c(c1)OCCO2)C1CCCN1C(=O)Nc1ccc(F)cc1 (configuration not stated)	none
COc1cc(NC(=O)C2CCCO2)c(OC)cc1Cl (configuration not stated)	none
CC(C)(C)OC(=O)N1CCC2CCN(S(=O)(=O)c3ccccc3)CC21 (configuration not stated)	none (no result: AHR activator, DAX1 inh-1)
CCOc1ccc(NC(=O)c2cc(F)c(F)cc2Cl)cc1OCC	none

Source: PubChem
